Laboratory results reported in PubChem BioAssay AID1159580 (chemical genetic matrix, 2015).
Where “and” joins values, the source holds several entries; their conditions need not be identical. Equal values may be shown once. The whole screen tested about 5,500 compounds, of which about 2,000 (36%) were called active. Roughly 18% stayed inconclusive and do not appear here. No stated cut-off is given here; in the data, active means normalized growth mostly below about 0.91 (no sharp cut-off); inconclusive means no clear call, values can overlap the other calls; inactive means mostly above about 0.92. Some of the results follow.

Test: chemical genetic growth profiling, strain panel (AID 1159580);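 further: tested at 20 µM; growth read once vehicle control cultures reached saturation at 30 °C; 1 = growth at the plate median or of vehicle wells; lower values mean less growth of the strain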
Conditions: S. cerevisiae deletion strains, growth OD

Measured: normalized growth

Nc1ccc(S(=O)(=O)Nc2ncccn2)cc1
inactive: locus YAL013W, strain DEP1, active compounds read low 0.982 | locus YAL021C, strain ccr4, active compounds read low 0.968 | locus YAL026C, strain drs2, active compounds read low 0.986 | locus YAL030W, strain snc1, active compounds read low 0.994 | locus YBL061C, strain skt5, active compounds read low 0.985 | locus YBR009C, strain hhf1, active compounds read low 0.986 | locus YBR021W, strain FUR4, active compounds read low 0.992 | locus YBR023C, strain chs3, active compounds read low 0.993 | locus YBR171W, strain sec66, active compounds read low 0.973 | locus YBR229C, strain ROT2, active compounds read low 0.96 | locus YBR231C, strain swc5, active compounds read low 1.02 | locus YBR279W, strain paf1, active compounds read low 0.995 | locus YCL011C, strain gbp2, active compounds read low 0.957 | locus YCL016C, strain dcc1, active compounds read low 1.01 | locus YCL029C, strain bik1, active compounds read low 0.991 | locus YCL069W, strain vba3, active compounds read low 0.954 | locus YCR088W, strain abp1, active compounds read low 0.976 | locus YDL005C, strain med2, active compounds read low 0.985 | locus YDL035C, strain GPR1, active compounds read low 0.979 | locus YDL040C, strain nat1, active compounds read low 0.971 | locus YDL074C, strain BRE1, active compounds read low 0.969 | locus YDL101C, strain DUN1, active compounds read low 0.981 | locus YDL134C, strain PPH21, active compounds read low 0.999 | locus YDL185W, strain tfp1, active compounds read low 0.988 | locus YDL192W, strain arf1, active compounds read low 1 | locus YDR001C, strain nth1, active compounds read low 0.965 | locus YDR069C, strain doa4, active compounds read low 0.97 | locus YDR101C, strain arx1, active compounds read low 1.01 | locus YDR137W, strain rgp1, active compounds read low 0.964 | locus YDR150W, strain NUM1, active compounds read low 0.985 | locus YDR159W, strain sac3, active compounds read low 0.955 | locus YDR162C, strain NBP2, active compounds read low 0.996 | locus YDR195W, strain ref2 0.956 | locus YDR297W, strain sur2, active compounds read low 0.975 | locus YDR318W, strain mcm21, active compounds read low 1 | locus YDR334W, strain swr1, active compounds read low 0.935 | locus YDR335W, strain msn5, active compounds read low 0.988 | locus YDR388W, active compounds read low 0.994 | locus YDR392W, strain spt3, active compounds read low 1 | locus YDR502C, strain sam2, active compounds read low 1.01 | locus YEL003W, strain gim4, active compounds read low 0.991 | locus YEL037C, strain rad23, active compounds read low 0.967 | locus YEL061C, strain CIN8 (second series), active compounds read low 0.967 | locus YEL061C, strain CIN8, active compounds read low 0.988 | locus YER015W, strain faa2, active compounds read low 0.994 | locus YER016W, strain bim1, active compounds read low 0.968 | locus YER110C, active compounds read low 0.968 | locus YER111C, strain swi4, active compounds read low 1 | locus YER155C, strain BEM2 (second series), active compounds read low 0.989 | locus YER155C, strain BEM2, active compounds read low 0.991 | locus YER167W, strain BCK2, active compounds read low 0.99 | locus YFR010W, strain ubp6, active compounds read low 0.941 | locus YGL078C, strain dbp3, active compounds read low 1 | locus YGL086W, strain mad1, active compounds read low 0.997 | locus YGL167C, strain pmr1, active compounds read low 0.976 | locus YGL173C, strain kem1, active compounds read low 0.994 | locus YGL227W, strain vid30, active compounds read low 0.995 | locus YGL240W, strain doc1, active compounds read low 0.986 | locus YGL248W, strain PDE1, active compounds read low 0.978 | locus YGL253W, strain hxk2, active compounds read low 0.923 | locus YGR078C, strain PAC10, active compounds read low 0.986 | locus YGR135W, strain pre9, active compounds read low 0.997 | locus YGR252W, strain gcn5, active compounds read low 0.957 | locus YHR013C, strain ard1, active compounds read low 0.984 | locus YHR027C, strain rpn1, active compounds read low 0.988 | locus YHR030C, strain SLT2, active compounds read low 0.999 and 0.97 | locus YHR079C, strain IRE1 (second series), active compounds read low 1 | locus YHR079C, strain IRE1, active compounds read low 0.979 | locus YHR094C, strain hxt1, active compounds read low 0.994 | locus YHR129C, strain ARP1, active compounds read low 0.987 | locus YHR142W, strain chs7, active compounds read low 0.984 | locus YHR200W, strain rpn10, active compounds read low 0.992 | locus YIL066C, strain RNR3, active compounds read low 0.984 | locus YIL073C, strain SPO22, active compounds read low 1.02 | locus YIL125W, strain kgd1, active compounds read low 0.995 | locus YIR030C, strain dcg1, active compounds read low 0.997 | locus YJL092W, strain hpr5, active compounds read low 0.974 | locus YJL095W, strain BCK1 (second series), active compounds read low 0.995 | locus YJL095W, strain BCK1, active compounds read low 0.994 and 0.979 | locus YJL115W, strain asf1, active compounds read low 0.97 | locus YJL129C, strain trk1, active compounds read low 0.984 | locus YJL134W, strain LCB3, active compounds read low 0.993 | locus YJL154C, strain vps35, active compounds read low 0.969 | locus YJL164C, strain tpk1, active compounds read low 0.992 | locus YJL166W, strain qcr8, active compounds read low 0.936 | locus YJL168C, strain set2, active compounds read low 0.992 | locus YJL187C, strain SWE1 (second series), active compounds read low 0.986 | locus YJL187C, strain SWE1, active compounds read low 0.974 | locus YJR043C, strain POL32, active compounds read low 1.01
